The whole screen tested about 360,000 compounds, of which about 780 (0.22%) were called active. About 4% were inconclusive and are not listed. The full list was thinned out, with actives kept by preference. Values without a mark were called inactive. Rule as the data show it: active = inhibition above about 35% (passing the limit was not always enough); inconclusive = no clear call, values can overlap the other calls.

The subject of this test is Botulinum neurotoxin type F light chain protease (Clostridium botulinum). Description: BoNT/F light chain protease inhibitors, primary screen, biochemical, flow cytometry, MLPCN library (AID 588497). Also: plate controls were buffer without enzyme for full effect and enzyme alone for no effect. Particulars: Multiplex microsphere protease cleavage assay, at 10 µM, stronger effect = higher value.
The inhibition is the relative decrease from the control value, in per cent. With `C[C@H]([C@@H](O)[C@@H](O)[C@@H](C)C(C)(C)C)[C@H]1CC[C@H]2C3CC[C@H]4C[C@H](OS(=O)(=O)O)[C@@H](OS(=O)(=O)O)C[C@]4(C)[C@H]3CC[C@]12C` (stereo partly drawn), the inhibition is 7.2%. The value for `C=CCC[C@@H](CCCCC)OC(=O)/C=C/[C@@H](O)[C@H](O)C[C@H](O)CC=C` was 4.2%; that for `COc1ccc(Br)c(Cn2c(C)c(C(=O)NCc3cccs3)sc2=O)c1` was 3.6%.

Take `CC(=O)c1ccc(-c2cnc3c(NC=O)cc(-c4cccc(NS(C)(=O)=O)c4)cn23)cc1`: the inhibition was 3%. On to `CC1=C(C(=O)N(C(C)C)C(C)C)CC(CC(=O)NCC2CCCCC2)C(=O)N1Cc1ccccc1` (stereo not drawn), for which the inhibition is -6.1%. With `Cc1ccc(CNC(=O)C2CCCN2C(=O)NCc2ccccc2)cc1` (stereo not drawn), the inhibition is 5.7%. The value for `CC1(Oc2ccccc2-c2ccno2)CCN(Cc2ccc(-c3ccccc3)o2)C1` (stereo not drawn) was -11.5%. The figure for `CC(C)(C)CC(=O)Nc1nc(C(N)Cc2ccc(C(F)(F)F)cc2)cs1` (stereo not drawn) is -15.5%. The value for `CCCCn1nnnc1C(c1cccc(OC)c1OC)N1CCN(C/C=C/c2ccccc2)CC1` (stereo not drawn) was -4.8%; that for `CC(C)Oc1cc(F)ccc1-c1cc(C(=O)Nc2cccc(Cl)c2)[nH]n1` was -7.1%. Regarding `CC(=O)Nc1cncc(-c2ccccc2CO)n1`, the inhibition is -2.7%.

As for `Cc1cc(C)n2nc(C(=O)N3CCN(Cc4ccc5c(c4)OCO5)CC3)nc2n1`, the inhibition was -11.5%.

In the case of `O=C(COC(=O)c1ccccc1)Nc1ccc(Cl)cc1C(=O)c1ccccc1`, the inhibition was -15.4%. The figure for `COc1cc(C(=O)N2CCN(C3CCC(C)CC3)CC2)cc(OC)c1OC` (stereo not drawn) is -2.2%. The figure for `CC(=O)c1cccc(NC(=O)N2CCCC2C(=O)NCCc2ccccc2)c1` (stereo not drawn) is 35.3% (active).

For the compound `CC1CCc2c(sc3nc4n(c(=O)c23)CCS4)C1` (stereo not drawn), the inhibition is 43.2% (active).

Take `CCn1cc(C(=O)NCC2COc3ccccc3O2)c2cc(OC)c(OC)cc2c1=O` (stereo not drawn): the inhibition is -4.2%. The value for `CC(C)Cc1nnc(NC(=O)CN2C(=O)NC3(CCCCC3)C2=O)s1` was 7.7%; that for `CN(C)C(=O)c1cccc(-c2cnc3sc(NCc4ccc5c(c4)OCO5)nn23)c1` was -7.5%; that for `Cc1cc(-n2nc(C)cc2C)n2ncc(-c3ccccc3)c2n1` was 5.4%. The figure for `C=C1C(=O)[C@]23C[C@H]1CCC2[C@@]1(C)C(C[C@@H]3O)[C@](C)(C(=O)O)CC[C@@H]1O` (stereo partly drawn) is 6.7%; for `COc1ccc(/C=C/C(=O)c2c(O)cc(OC)cc2OC)cc1` it is -3.2%; for `Cc1ccc2nc(-c3ccco3)c(Cc3cccc(Cl)c3)n2c1` it is 0%.

`Cc1cc(=O)n(C)c(=O)n1CCCNc1ccccc1`: the inhibition was 6.9%. For `Cc1cccc(OCC(=O)Nc2ccc(NC(=O)c3ccco3)c(C)c2)c1`, the inhibition is 17.3%. Take `CCCN1C2CCCC1CC(NC(=O)c1cccc(OC)c1)C2` (stereo not drawn): the inhibition was 34.7% (active). The value for `Cc1cc(Br)cn2c(Cc3cccc(F)c3)c(-c3cccc(Br)c3)nc12` was 5.5%; that for `COC(=O)[C@@]1(Sc2ccc(C)cc2)CC(=O)N(c2cccc(SC)c2)[C@@H]1c1ccccc1` was 4.9%; that for `COc1ccc(CCN(Cc2cc3cccc(C)c3[nH]c2=O)C(=O)N2CCCC2)cc1OC` was -19.1%. For `CCn1cc(C(=O)N2CCN(C3CCCCC3)CC2)c2cc(OC)c(OC)cc2c1=O`, the inhibition is 35% (active). The figure for `CN(C(=O)CN1CCN(c2cc(-c3ccc(OCc4ccccc4)cc3)ncn2)CC1)c1ccccc1` is -2.5%; for `CC1(Cc2ccccc2C#N)C(=O)Nc2ccc(-c3ccc4[nH]ccc4c3)cc21` (stereo not drawn) it is -3.4%. The figure for `CC(=O)N1Cc2cc(C(=O)NCc3cccc(F)c3)nc(-c3cccc(C4=CCCCC4)c3)c2[C@H]1CCO` is -0.7%; for `c1ccc2c(c1)CCc1snnc1-2` it is 40.3% (active); for `Cc1c(NC(=O)c2coc(=O)c(Br)c2)c(=O)n(-c2ccccc2)n1C` it is 0.1%. In the case of `O=C1NC[C@H](Cc2ccc(O)cc2)N(C[C@H]2CCCN2C[C@H](Cc2ccccc2)N2C[C@H](Cc3ccccc3)N(CCc3ccccc3)C(=O)C2=O)C1=O`, the inhibition was -3.4%. On to `CCCCCc1c(-c2cccc(Br)c2)ncn1CCc1ccccc1OC`, for which the inhibition was -6.3%. The figure for `CN(CC(=O)Nc1ccc(Cl)cc1)C(=O)c1ccc(COc2ccccc2)cc1` is 8.6%. Turning to `CCN1CCN(C2CCCCC2NS(=O)(=O)c2ccc(Cl)cc2)CC1` (stereo not drawn), the inhibition is -2%. The figure for `CSCCC(c1nnnn1Cc1ccccc1)N1CCN(C/C=C/c2ccccc2)CC1` (stereo not drawn) is -9.9%; for `Clc1nc(NC2CCCC2)nc(N2CCOCC2)n1` it is 53.9% (active); for `CC(C)Cc1ccc(-c2cc3nc(NCc4cccc(Cl)c4)ccn3n2)cc1` it is -1.6%. The figure for `CC(=O)Nc1cc(-c2ccccc2N(C)C)cn2c(-c3ccc(F)c(Cl)c3)cnc12` is -0.7%; for `CC(=O)Nc1cc(-c2ccc(N3CCN(C)CC3)cc2)cn2c(-c3ccc(F)cc3)cnc12` it is -13.3%. The value for `COC(=O)C[n+]1cccc2ccccc21` was 10%; that for `COc1ccc(C(c2nnnn2C2CCCC2)N2CCN(C/C=C/c3ccccc3)CC2)cc1` (stereo not drawn) was -6.6%; that for `COc1ccccc1CNC(=O)c1cc(-c2cc(Cl)ccc2C)n[nH]1` was -6.5%. For the compound `CN(C(=O)c1ccccn1)c1nnc(-c2ccccn2)s1`, the inhibition is 40.4% (active). As to `CC12CCC(=O)C=C1CCC1C2C(O)CC2(C)C1CCC2(O)C(O)CO` (stereo not drawn), the inhibition was -2.7%.

Regarding `Cc1ccc(NC(=O)c2ccco2)cc1`, the inhibition is -6%. The figure for `O=C1C(Sc2cccc(F)c2)=C[C@@]2(O)CC[C@@H](O)[C@]1(Sc1cccc(F)c1)[C@H]2O` is -5.7%; for `Cc1cc(O)c(Sc2ccccc2)c(=O)o1` it is -0.7%; for `O=C1Nc2ccccc2NC(c2ccc3c(c2)OCO3)=C1N(Cc1ccc(F)cc1)C(=O)c1ccco1` it is -0.6%. Turning to `Cc1nn(C)c(C)c1Sc1ccccc1N`, the inhibition was -4.3%. The value for `Cc1ccc(Cc2c(-c3ccco3)nc3ccc(Cl)cn23)cc1` was -6%. Consider `COc1ccccc1NC(=O)C1CCCN(c2cc(C)nc3ncnn23)C1` (stereo not drawn), for which the inhibition was 4.8%. Turning to `Cn1c(Nc2ccccc2)cc(=O)n(C)c1=O`, the inhibition was 35.2% (active).

Consider `CCOc1ccc2[nH]c(=S)sc2c1`, for which the inhibition was 4.7%.

The record behind these values is PubChem BioAssay AID588497 (NMMLSC, 2011).
